# Reference: paper PMC7862700, “An all-to-all approach to the identification of sequence-specific readers for epigenetic DNA modifications on cytosine”
# Key:
# Experiment in all cases: DAPPL (digital affinity profiling via proximity ligation, sequencing); 10 mM Tris-HCl pH 7.5, 50 mM NaCl, 1 mM DTT, 4% glycerol, room temperature, 30 min; GST-TFs on glutathione beads, 16-mer random dsDNA library, 0.1% formaldehyde crosslink after washing; high values mean tight binding
# FEV = biological target: T1, FEV (Homo sapiens, UniProt Q99581 1-238); conditions: protein: recombinant; tags: N-terminal GST; dsDNA, one strand shown
# T1 sequence: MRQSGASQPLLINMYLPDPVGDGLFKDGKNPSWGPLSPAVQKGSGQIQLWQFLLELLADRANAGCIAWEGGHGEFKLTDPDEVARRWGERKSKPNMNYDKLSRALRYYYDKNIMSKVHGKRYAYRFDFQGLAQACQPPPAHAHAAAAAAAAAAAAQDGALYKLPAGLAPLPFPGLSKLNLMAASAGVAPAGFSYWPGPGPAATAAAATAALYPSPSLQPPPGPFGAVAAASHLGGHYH
# Procedure, shortened: (§1)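 Binding signal is each hexamer's read frequency for a factor divided by its frequency in the tag-only sample. The factors were GST-fused human transcription factors from yeast, captured on glutathione beads, DNA-barcoded and pooled with that sample. Pools were incubated with 200 nmole of a random double-stranded 16-mer DNA library in Tris/NaCl/DTT/glycerol buffer at room temperature for 30 min, then washed, crosslinked with 0.1% formaldehyde, proximity-ligated with BsaI/T4 ligase (1 h, 37 °C), PCR-amplified and sequenced on an Illumina NextSeq500.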
# ETV5 = ETV5 (Homo sapiens, UniProt P41161 1-510); conditions: protein: recombinant; tags: N-terminal GST; dsDNA, one strand shown
# Sequence of ETV5 (P41161 whole entry): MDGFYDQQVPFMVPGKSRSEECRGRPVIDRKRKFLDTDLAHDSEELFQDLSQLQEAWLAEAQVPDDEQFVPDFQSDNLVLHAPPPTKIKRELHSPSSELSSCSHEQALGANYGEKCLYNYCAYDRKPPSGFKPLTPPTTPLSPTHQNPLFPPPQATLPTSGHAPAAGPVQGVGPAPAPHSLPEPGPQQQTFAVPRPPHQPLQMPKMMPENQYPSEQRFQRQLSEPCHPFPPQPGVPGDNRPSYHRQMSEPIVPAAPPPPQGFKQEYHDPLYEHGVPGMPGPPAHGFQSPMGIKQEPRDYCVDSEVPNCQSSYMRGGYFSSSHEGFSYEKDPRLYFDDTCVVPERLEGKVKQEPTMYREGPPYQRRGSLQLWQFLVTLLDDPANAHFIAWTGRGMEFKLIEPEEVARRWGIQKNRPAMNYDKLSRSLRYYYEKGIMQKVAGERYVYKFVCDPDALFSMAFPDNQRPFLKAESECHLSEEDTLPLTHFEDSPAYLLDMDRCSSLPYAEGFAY
# Procedure, shortened: as §1
# HSF1 = HSF1 (Homo sapiens, UniProt Q00613 1-529); conditions: protein: recombinant; tags: N-terminal GST; chain copies: 3; dsDNA, one strand shown
# Sequence of HSF1 (Q00613 whole entry): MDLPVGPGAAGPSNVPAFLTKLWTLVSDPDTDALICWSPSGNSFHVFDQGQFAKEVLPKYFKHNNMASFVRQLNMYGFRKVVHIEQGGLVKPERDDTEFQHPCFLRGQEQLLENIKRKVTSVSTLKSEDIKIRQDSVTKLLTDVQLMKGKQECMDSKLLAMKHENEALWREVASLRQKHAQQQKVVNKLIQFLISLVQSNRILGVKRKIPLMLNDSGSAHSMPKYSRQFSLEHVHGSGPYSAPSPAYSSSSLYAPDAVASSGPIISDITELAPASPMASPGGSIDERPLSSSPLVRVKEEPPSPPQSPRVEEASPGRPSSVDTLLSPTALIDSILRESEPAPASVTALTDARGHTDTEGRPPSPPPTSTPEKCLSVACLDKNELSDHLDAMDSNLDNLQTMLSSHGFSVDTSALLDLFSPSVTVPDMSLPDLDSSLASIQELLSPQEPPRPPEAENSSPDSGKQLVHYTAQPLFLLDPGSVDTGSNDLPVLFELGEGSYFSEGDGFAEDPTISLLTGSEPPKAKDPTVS
# Procedure, shortened: as §1
# ELF4 = ELF4 (Homo sapiens, UniProt Q99607 1-663); conditions: protein: recombinant; tags: N-terminal GST; dsDNA, one strand shown
# Sequence of ELF4 (Q99607 whole entry): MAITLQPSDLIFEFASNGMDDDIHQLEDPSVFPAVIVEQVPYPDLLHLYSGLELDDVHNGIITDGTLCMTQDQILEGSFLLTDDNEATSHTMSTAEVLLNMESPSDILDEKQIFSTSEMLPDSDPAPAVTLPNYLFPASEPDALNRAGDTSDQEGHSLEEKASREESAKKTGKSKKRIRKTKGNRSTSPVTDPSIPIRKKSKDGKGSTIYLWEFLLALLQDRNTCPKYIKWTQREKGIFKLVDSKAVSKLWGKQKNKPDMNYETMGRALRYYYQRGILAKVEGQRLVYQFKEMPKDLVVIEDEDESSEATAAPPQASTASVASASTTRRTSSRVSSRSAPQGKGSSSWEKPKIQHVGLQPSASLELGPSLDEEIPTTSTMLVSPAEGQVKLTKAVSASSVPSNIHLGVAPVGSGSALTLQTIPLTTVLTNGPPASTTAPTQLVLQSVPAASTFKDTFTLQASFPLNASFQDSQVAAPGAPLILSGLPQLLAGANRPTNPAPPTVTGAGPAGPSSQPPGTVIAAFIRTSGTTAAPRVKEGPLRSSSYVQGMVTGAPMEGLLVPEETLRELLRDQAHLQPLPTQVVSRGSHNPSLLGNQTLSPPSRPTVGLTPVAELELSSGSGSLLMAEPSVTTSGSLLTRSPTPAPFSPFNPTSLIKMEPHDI
# Procedure, shortened: as §1
# ELK4 = biological target: T2, ELK4 (Homo sapiens, UniProt P28324-2 1-405); conditions: protein: recombinant; tags: N-terminal GST; dsDNA, one strand shown
# T2 sequence: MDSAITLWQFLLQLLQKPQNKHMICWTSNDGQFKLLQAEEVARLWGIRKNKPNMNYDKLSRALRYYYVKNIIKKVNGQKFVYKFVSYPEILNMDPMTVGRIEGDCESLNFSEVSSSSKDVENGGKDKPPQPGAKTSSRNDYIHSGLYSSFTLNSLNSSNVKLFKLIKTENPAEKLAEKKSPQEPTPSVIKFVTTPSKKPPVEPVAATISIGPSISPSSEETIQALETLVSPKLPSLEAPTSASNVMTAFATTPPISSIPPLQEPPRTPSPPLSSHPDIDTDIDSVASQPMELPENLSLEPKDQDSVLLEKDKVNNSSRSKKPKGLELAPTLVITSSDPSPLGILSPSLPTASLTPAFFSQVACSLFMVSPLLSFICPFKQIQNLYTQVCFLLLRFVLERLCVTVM
# Procedure, shortened: as §1
# ETV2 = biological target: T3, ETV2 (Homo sapiens, UniProt O00321 1-342); conditions: protein: recombinant; tags: N-terminal GST; dsDNA, one strand shown
# T3 sequence: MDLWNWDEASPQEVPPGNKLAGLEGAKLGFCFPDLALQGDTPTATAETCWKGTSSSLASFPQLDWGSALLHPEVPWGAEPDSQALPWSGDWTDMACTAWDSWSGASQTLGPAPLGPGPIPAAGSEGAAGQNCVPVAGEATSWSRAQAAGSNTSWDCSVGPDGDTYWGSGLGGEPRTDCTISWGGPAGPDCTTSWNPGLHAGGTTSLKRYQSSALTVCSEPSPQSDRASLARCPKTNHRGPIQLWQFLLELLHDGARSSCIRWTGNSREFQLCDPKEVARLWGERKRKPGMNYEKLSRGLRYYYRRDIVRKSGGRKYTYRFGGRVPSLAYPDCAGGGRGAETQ
# Procedure, shortened: as §1
# ELF3 = biological target: T4, ELF3 (Homo sapiens, UniProt P78545 1-371); conditions: protein: recombinant; tags: N-terminal GST; dsDNA, one strand shown
# T4 sequence: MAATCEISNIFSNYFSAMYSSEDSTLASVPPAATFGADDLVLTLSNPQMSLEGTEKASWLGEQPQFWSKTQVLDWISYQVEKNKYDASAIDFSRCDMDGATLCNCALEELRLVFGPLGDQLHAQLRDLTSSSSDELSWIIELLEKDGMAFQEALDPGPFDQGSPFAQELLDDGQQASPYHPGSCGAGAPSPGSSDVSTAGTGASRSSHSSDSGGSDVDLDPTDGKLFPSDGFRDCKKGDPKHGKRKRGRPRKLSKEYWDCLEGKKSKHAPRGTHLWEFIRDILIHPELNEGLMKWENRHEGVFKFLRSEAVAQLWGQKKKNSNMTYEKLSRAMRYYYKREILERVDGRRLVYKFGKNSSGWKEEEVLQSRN
# Procedure, shortened: as §1
# CRX = CRX (Homo sapiens, UniProt O43186 1-299); conditions: protein: recombinant; tags: N-terminal GST; dsDNA, one strand shown
# Sequence of CRX (O43186 whole entry): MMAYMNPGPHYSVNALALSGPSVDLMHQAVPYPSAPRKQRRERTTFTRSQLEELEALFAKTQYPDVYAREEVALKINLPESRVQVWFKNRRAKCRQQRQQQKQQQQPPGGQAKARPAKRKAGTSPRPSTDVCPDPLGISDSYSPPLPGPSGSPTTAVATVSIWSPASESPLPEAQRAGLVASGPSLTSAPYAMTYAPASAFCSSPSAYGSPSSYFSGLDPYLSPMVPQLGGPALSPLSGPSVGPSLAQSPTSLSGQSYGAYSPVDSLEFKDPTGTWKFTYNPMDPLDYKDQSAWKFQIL
# Procedure, shortened: as §1
# ETV1 = ETV1 (Homo sapiens, UniProt P50549 1-477); conditions: protein: recombinant; tags: N-terminal GST; dsDNA, one strand shown
# Sequence of ETV1 (P50549 whole entry): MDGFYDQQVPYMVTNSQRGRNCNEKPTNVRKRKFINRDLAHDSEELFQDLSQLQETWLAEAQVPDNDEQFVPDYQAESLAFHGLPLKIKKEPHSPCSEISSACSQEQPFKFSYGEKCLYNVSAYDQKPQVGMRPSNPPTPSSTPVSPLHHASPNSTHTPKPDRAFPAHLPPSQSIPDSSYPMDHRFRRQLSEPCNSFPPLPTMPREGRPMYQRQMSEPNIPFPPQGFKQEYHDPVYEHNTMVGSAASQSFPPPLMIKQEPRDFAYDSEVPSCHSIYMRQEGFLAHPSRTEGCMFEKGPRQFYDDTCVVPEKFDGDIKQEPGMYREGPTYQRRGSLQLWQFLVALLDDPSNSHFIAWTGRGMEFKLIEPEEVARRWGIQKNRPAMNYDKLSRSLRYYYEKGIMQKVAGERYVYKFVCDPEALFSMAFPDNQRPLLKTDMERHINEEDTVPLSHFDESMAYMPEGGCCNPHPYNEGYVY
# Procedure, shortened: as §1
# ERF = biological target: T5, ERF (Homo sapiens, UniProt P50548 1-548); conditions: protein: recombinant; tags: N-terminal GST; dsDNA, one strand shown
# T5 sequence: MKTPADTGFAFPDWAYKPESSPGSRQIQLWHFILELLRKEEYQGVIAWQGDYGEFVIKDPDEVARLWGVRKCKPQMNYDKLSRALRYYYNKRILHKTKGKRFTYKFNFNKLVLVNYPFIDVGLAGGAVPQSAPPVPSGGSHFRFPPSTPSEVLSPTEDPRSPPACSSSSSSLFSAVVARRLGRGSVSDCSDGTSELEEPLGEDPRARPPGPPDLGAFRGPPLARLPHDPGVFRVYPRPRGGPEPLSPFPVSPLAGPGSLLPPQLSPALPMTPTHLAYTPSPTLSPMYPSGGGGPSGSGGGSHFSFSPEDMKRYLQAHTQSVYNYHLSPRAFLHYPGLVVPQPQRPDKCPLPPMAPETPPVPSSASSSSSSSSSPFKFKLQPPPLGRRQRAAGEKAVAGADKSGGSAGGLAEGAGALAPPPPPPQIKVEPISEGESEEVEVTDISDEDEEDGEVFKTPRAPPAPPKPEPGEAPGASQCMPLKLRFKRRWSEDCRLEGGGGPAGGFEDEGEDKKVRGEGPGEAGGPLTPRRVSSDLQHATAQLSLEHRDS
# Procedure, shortened: as §1
# ETV3L = biological target: T6, ETV3L (Homo sapiens, UniProt Q6ZN32 1-361); conditions: protein: recombinant; tags: N-terminal GST; dsDNA, one strand shown
# T6 sequence: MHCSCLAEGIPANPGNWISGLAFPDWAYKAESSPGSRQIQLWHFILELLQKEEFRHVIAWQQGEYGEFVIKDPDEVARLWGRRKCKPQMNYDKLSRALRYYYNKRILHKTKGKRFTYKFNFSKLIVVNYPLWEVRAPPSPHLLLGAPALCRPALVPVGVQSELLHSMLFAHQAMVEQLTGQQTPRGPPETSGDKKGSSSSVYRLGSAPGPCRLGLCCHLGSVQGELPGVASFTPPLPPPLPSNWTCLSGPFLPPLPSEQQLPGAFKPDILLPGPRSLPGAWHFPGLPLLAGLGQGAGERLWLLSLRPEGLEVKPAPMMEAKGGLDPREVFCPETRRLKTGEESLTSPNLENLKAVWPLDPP
# Procedure, shortened: as §1
# ETS2 = biological target: T7, ETS2 (Homo sapiens, UniProt P15036 1-469); conditions: protein: recombinant; tags: N-terminal GST; dsDNA, one strand shown
# T7 sequence: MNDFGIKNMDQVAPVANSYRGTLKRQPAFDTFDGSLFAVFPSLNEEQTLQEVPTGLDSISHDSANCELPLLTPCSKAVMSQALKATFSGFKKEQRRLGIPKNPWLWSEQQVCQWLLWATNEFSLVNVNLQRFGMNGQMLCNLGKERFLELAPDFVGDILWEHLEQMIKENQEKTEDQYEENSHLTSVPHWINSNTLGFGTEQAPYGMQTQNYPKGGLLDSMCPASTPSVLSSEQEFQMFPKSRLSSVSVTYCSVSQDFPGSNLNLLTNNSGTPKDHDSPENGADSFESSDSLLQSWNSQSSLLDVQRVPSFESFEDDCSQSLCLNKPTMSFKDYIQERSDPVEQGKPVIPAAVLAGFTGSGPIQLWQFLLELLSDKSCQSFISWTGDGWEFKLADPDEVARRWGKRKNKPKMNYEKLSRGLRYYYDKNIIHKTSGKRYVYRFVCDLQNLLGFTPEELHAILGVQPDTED
# Procedure, shortened: as §1
# SPDEF = biological target: T8, SPDEF (Homo sapiens, UniProt O95238 1-335); conditions: protein: recombinant; tags: N-terminal GST; dsDNA, one strand shown
# T8 sequence: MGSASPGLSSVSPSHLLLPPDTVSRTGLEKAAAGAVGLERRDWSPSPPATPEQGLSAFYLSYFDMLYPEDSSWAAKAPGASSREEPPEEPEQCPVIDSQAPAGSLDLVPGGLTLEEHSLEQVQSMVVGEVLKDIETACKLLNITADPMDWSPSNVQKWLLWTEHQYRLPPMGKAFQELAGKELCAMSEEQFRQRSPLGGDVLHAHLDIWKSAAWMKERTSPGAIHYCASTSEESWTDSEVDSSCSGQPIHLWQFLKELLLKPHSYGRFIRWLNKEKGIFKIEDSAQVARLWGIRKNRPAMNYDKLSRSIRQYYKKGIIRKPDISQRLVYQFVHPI
# Procedure, shortened: as §1
# ETV7 = biological target: T9, ETV7 (Homo sapiens, UniProt Q9Y603 1-341); conditions: protein: recombinant; tags: N-terminal GST; dsDNA, one strand shown
# T9 sequence: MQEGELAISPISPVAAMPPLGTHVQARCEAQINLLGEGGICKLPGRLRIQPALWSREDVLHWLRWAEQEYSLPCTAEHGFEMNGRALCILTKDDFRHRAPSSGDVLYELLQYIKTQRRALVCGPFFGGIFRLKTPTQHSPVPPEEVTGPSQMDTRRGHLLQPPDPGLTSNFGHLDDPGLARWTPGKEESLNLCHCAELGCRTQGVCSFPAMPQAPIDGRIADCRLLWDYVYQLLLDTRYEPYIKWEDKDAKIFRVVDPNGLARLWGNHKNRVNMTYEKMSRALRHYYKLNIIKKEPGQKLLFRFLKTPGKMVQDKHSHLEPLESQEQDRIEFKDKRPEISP
# Procedure, shortened: as §1
# ELF5 = biological target: T10, ELF5 (Homo sapiens, UniProt Q9UKW6-2 1-255); conditions: protein: recombinant; tags: N-terminal GST; dsDNA, one strand shown
# T10 sequence: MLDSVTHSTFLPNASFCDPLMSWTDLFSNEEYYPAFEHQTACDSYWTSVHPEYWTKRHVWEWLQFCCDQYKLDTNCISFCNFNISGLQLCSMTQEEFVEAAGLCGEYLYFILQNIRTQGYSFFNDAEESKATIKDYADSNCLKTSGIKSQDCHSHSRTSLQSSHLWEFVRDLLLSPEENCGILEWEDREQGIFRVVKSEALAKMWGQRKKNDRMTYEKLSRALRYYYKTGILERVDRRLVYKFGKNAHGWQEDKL
# Procedure, shortened: as §1
# ETV3 = biological target: T11, ETV3 (Homo sapiens, UniProt P41162-2 1-143); conditions: protein: recombinant; tags: N-terminal GST; dsDNA, one strand shown
# T11 sequence: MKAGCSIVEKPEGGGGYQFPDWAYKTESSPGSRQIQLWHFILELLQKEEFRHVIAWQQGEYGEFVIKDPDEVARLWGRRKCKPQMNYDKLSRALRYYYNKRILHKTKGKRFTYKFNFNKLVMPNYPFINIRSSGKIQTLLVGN
# Procedure, shortened: as §1
# ETV6 = ETV6 (Homo sapiens, UniProt P41212 1-452); conditions: protein: recombinant; tags: N-terminal GST; dsDNA, one strand shown
# Sequence of ETV6 (P41212 whole entry): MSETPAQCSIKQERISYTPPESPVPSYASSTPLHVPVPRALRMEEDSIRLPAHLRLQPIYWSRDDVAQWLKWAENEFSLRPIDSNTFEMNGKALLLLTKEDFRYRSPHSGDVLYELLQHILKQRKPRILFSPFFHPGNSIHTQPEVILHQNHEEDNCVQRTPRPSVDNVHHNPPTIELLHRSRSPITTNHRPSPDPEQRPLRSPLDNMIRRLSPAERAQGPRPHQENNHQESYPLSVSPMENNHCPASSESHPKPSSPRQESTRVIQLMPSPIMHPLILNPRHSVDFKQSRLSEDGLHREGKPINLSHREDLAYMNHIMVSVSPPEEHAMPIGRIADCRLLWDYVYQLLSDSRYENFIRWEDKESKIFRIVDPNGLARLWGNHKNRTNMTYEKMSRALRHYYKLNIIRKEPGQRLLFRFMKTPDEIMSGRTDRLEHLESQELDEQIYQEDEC
# Procedure, shortened: as §1
sequence,measurement,setting,value
GTTTTA,binding signal,FEV,"1.08 fold enrichment (6-mer frequency, TF over GST control)"
same,binding signal,ETV5,"1.07 fold enrichment (6-mer frequency, TF over GST control)"
same,binding signal,HSF1,"1.17 fold enrichment (6-mer frequency, TF over GST control)"
same,binding signal,ELF4,"1.15 fold enrichment (6-mer frequency, TF over GST control)"
same,binding signal,ELK4,"1.07 fold enrichment (6-mer frequency, TF over GST control)"
same,binding signal,ETV2,"1.1 fold enrichment (6-mer frequency, TF over GST control)"
same,binding signal,ELF3,"1.06 fold enrichment (6-mer frequency, TF over GST control)"
same,binding signal,CRX,"1.41 fold enrichment (6-mer frequency, TF over GST control)"
same,binding signal,ETV1,"1.13 fold enrichment (6-mer frequency, TF over GST control)"
same,binding signal,ERF,"1.2 fold enrichment (6-mer frequency, TF over GST control)"
same,binding signal,ETV3L,"1.02 fold enrichment (6-mer frequency, TF over GST control)"
same,binding signal,ETS2,"1.1 fold enrichment (6-mer frequency, TF over GST control)"
same,binding signal,SPDEF,"1.04 fold enrichment (6-mer frequency, TF over GST control)"
same,binding signal,ETV7,"1.23 fold enrichment (6-mer frequency, TF over GST control)"
same,binding signal,ELF5,"1.09 fold enrichment (6-mer frequency, TF over GST control)"
same,binding signal,ETV3,"1.21 fold enrichment (6-mer frequency, TF over GST control)"
same,binding signal,ETV6,"1.13 fold enrichment (6-mer frequency, TF over GST control)"
